The results in this text go back to PubChem BioAssay AID743279 (National Center for Advancing Translational Sciences (NCATS), 2014).

The campaign covered roughly 360,000 compounds. About 17,000 (4.7%) were called active. Roughly 5% stayed inconclusive and do not appear here. Rule as the data show it: active = activity change below about -50%; inconclusive = mostly about -30% to -49%; inactive = weaker than that. The full list was thinned out, with actives kept by preference.
% is scaled to controls: 0 for no effect and ±100 for the full control effect.

This assay can be described thus: qHTS for Inhibitors of Inflammasome Signaling: IL-1-beta AlphaLISA Primary Screen. The following applies: THP-1 LPS/ATP IL-1B secretion, 16 h; at 57.5 µM, active compounds read low. The procedure, abridged: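 THP-1 cells pretreated 1 hr with compounds (up to 57.5 uM final), then stimulated with LPS (250 ng/mL final) plus ATP (1.25 mM final); secreted IL-1B measured by AlphaLISA after 16 hr, decreased signal indicating inhibition.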
Background: Quantitative high-throughput screening tests each substance at several concentrations.
Consider `NS(=O)(=O)c1ccc(CCNC(=O)CNC(=O)Cc2ccccc2)cc1`, for which the activity change was 12.6% (inactive).
Take `CCN(CC)C(=O)C1CCCN(Cc2cccc(Cl)c2)C1` (centres undefined): the activity change is -7.01% (inactive).
Under `CCN(CC)C(=O)[C@H]1CC(CC(=O)NCc2ccco2)C(=O)N2CCc3c([nH]c4ccccc34)[C@]12C` (some centres undefined) stands 7.15% (inactive); under `COCCNC(=O)C(c1ccc(C)o1)N(Cc1cccs1)C(=O)c1snc(C(N)=O)c1N` (centres undefined), 18.9% (inactive).
Regarding `CC(=O)Nc1ccccc1OC(=O)N1CCOCC1`, the activity change was 4.54% (inactive).
As to `COc1cccc(CNC(=O)COC(=O)CN2C(=O)NC3(CCCCC3C)C2=O)c1` (centres undefined), the activity change was 8.38% (inactive).
The result for `Cc1ccc(O)c(CNc2nc3ccccc3[nH]2)c1` reads -5.71% (inactive).
Under `O=C(NCc1ccccc1)C(c1ccc(F)cc1)N1CCN(C(=O)C2CCCO2)CC1` (centres undefined) stands 0% (inactive); under `Cc1cc(C)nc(NC(=O)c2cccc([N+](=O)[O-])c2)c1`, -4.03% (inactive).
The result for `CC(C)N(C(=O)[C@H]1C[C@H](CC(=O)NCCC2=CCCCC2)C(=O)N2CCc3c([nH]c4cc(CCC(=O)N(C)C)ccc34)[C@]12C)C(C)C` reads -51.9% (active); that for `CC1CCCC(NC(=O)COC(=O)c2ccccc2C(=O)N(C)C2CCCCC2)C1C` (centres undefined), -16.9% (inactive); that for `O=C(NCC(F)(F)F)c1ccc(S(=O)(=O)NCCc2ccc3c(c2)OCCO3)cc1`, -14.1% (inactive).
For `O=C(/C=C/c1ccc(F)cc1)NC(=S)NNC(=O)c1cccnc1`, the activity change was 20.7% (inactive).
On to `CC1=CC(C)(C)Nc2ccc(OC(=O)CN3C(=O)C4CCCCC4C3=O)cc21` (centres undefined), for which the activity change was -97.6% (active).
With `COc1ccc(C(C[N+](=O)[O-])n2nc(C)cc2C)cc1` (centres undefined), the activity change is -102% (active).
Turning to `COc1cc2nnn(-c3ccncc3)c2cc1OC`, the activity change was -22.1% (inactive).
With `COc1ccc(C2=NN(C(=O)CSc3nnnn3C)C(c3ccco3)C2)cc1` (centres undefined), the activity change was -17.6% (inactive).
On to `COc1cccc(-c2nc3nc(C)cc(C)n3c2NC2CCCCC2)c1`, for which the activity change is 8.2% (inactive).
The result for `C(=N\Nc1ccc2ccccc2n1)/c1ccc2c(c1)OCO2` reads -9.79% (inactive); that for `CCOC(=O)C1=CC[C@@H](c2ccccc2)N(S(=O)(=O)c2ccc(C)cc2)[C@H]1c1ccc(CC)cc1`, 52.6% (inactive).
Under `CCOc1ccc(S(=O)(=O)NCC2CCCO2)cc1` (centres undefined) stands 6.01% (inactive).
Under `CC(C)c1nccn1S(=O)(=O)c1cc([N+](=O)[O-])ccc1Cl` stands 0% (inactive).
For `CSc1ncnc2c1ncn2CC(=O)C1CCC2C3CCC4=CC(=O)CCC4(C)C3CCC12C` (centres undefined), the activity change is -64.8% (active).
Under `CCCCOc1ccc(NC(=O)CSCC(=O)OCC)cc1` stands -3.32% (inactive).
`COc1cccc(/C=N/NC(=O)CNC(=O)c2ccc(S(=O)(=O)N3CCOCC3)cc2)c1OC`: the activity change was -0.608% (inactive).
The result for `CCOc1ccc(CNC(=O)C2CCCN(c3nnc(C)c4c(C)n(-c5ccccc5)nc34)C2)cc1` (centres undefined) reads 17.4% (inactive); that for `Cc1cccc(-c2noc(-c3ccc(F)cc3)n2)c1`, 19.9% (inactive).
Under `Cc1cccc(-c2cnc(C(O)c3cc(C)cc(C)c3)[nH]2)c1` (centres undefined) stands -1.76% (inactive).
As for `CC(CC(=O)N1CCN(S(=O)(=O)c2ccccc2)CC1)n1cncn1` (centres undefined), the activity change was -19.9% (inactive).
Turning to `CCOC(=O)C1(CCOc2ccccc2)CCN(Cc2ccc(C#CCCO)cc2)CC1`, the activity change is -57.7% (active).
The result for `COc1cccc(NC(=O)CSc2nccn(-c3ccc4c(c3)OCCO4)c2=O)c1` reads -15.5% (inactive); that for `Cc1ccc(O)c(CNc2nc3ccccc3n2C)c1`, -11.8% (inactive); that for `C=CCC[C@@H](Cc1ccc(F)cc1)C(=O)O[C@H](CNC(=O)[C@H](CC=C)CC(=O)N(CCO)Cc1ccccc1)c1ccccc1`, -58.8% (active).
Consider `CC1CCCN(C(=O)Cn2c(=O)oc3cc(S(=O)(=O)N4CCCCC4C)ccc32)C1` (centres undefined), for which the activity change is 11.7% (inactive).
Under `CCn1nc(C)c(NC(=O)/C=C/c2ccc(OC)c(COc3ccc(Br)cc3)c2)c1C` stands -50.3% (active); under `Cc1ccc(S(=O)(=O)N2CCC(C(=O)N3CCCCCCC3)CC2)cc1`, -8.84% (inactive); under `CCc1ccccc1NC(=O)[C@@H]1CCC(=O)N1C1OC(=O)c2c1ccc(OC)c2OC` (some centres undefined), -9.95% (inactive).
On to `Cc1n[nH]c(=O)c2c(NC(=O)CSc3ccccc3F)oc(C)c12`, for which the activity change is -0.579% (inactive).
In the case of `C[C@H]1CN([C@@H](C)CO)S(=O)(=O)c2ccc(Br)cc2O[C@H]1CN(C)C(=O)c1cnccn1`, the activity change was 7.37% (inactive).
For the compound `O=C(CCN1C(=O)c2ccncc2C1=O)Nc1cc(F)ccc1F`, the activity change is 36.2% (inactive).
Consider `C[C@H]1CN([C@@H](C)CO)C(=O)CCCn2cc(nn2)CO[C@@H]1CN(C)S(=O)(=O)c1ccccc1C#N`, for which the activity change is 4.98% (inactive).
The result for `Cc1cc(Cl)ccc1C(=O)C1CCCN(C(=O)c2ccc3c(c2)OCO3)C1` (centres undefined) reads -15.9% (inactive); that for `C[C@H]1CN([C@@H](C)CO)S(=O)(=O)c2ccc(-c3cccc(F)c3)cc2O[C@@H]1CN(C)C`, -2.69% (inactive).
With `O=C(Nc1cccc(S(=O)(=O)NC2=NCCC2)c1)C1CCCCC1`, the activity change was 23.8% (inactive).
Turning to `O=C1CSC(=S)N1c1ccc(Cl)c(Cl)c1`, the activity change was 7.49% (inactive).
As for `Cc1cc(Nc2ccc(Br)cc2)nc2ccccc12`, the activity change was -5.96% (inactive).
Under `Cc1c(NC(=O)c2cc(-c3ccc(Br)cc3)on2)c(=O)n(-c2ccccc2)n1C` stands -16.8% (inactive); under `O=C(CN1C(=O)NC2(CCc3ccccc32)C1=O)NC1CCCCC1` (centres undefined), -10.5% (inactive).
For the compound `Cc1ccc(C(=O)N2CCCC(c3ccccc3)=N2)cc1`, the activity change is -5.32% (inactive).
The result for `COC(=O)C(NC(=O)c1ccc(OC)cc1)(Nc1ncc(S(=O)(=O)c2ccc([N+](=O)[O-])cc2)s1)C(F)(F)F` (centres undefined) reads -99.1% (active); that for `Cc1ccccc1C(=O)OC1OC(=O)C(Cl)=C1Nc1ccccc1` (centres undefined), -17.8% (inactive); that for `O=C(Nc1ccc(Cl)cn1)c1ccc2c(c1)OCCO2`, 2.51% (inactive).
Under `CCc1ccc(-c2nn(-c3ccccc3C)cc2C(=O)N2CCN(C3CCS(=O)(=O)C3)CC2)cc1` (centres undefined) stands 16.7% (inactive); under `CC(=O)Nc1ccc(S(=O)(=O)NC(C)C(=O)OCCOc2ccc(F)cc2)cc1` (centres undefined), -84.9% (active).
Under `COCc1c(N)c(C)nc(Cl)c1C#N` stands 0% (inactive).
Turning to `CN(C)C(=O)CCc1ccc2c3c([nH]c2c1)[C@]1(CCc2ccccc2)[C@@H](C(=O)N2CCCCC2)C[C@H](CC(=O)NCCC2=CCCCC2)C(=O)N1CC3`, the activity change is -14.8% (inactive).
The result for `Cc1ccc(-c2csc(NC(=O)C3=COCCO3)n2)cc1C` reads -88.1% (active); that for `N#C/C(=C\C1=C(N2CCOCC2)C(=C\c2ccccc2)/CC1)C(=O)Nc1ccccc1F`, 5.35% (inactive).
The result for `CC1CCC2(CC1)NC(=O)N(CC(=O)NCc1ccco1)C2=O` (centres undefined) reads 5.54% (inactive); that for `COc1ccc(S(=O)(=O)N2CCc3ccccc32)cc1C(=O)Nc1cc(S(C)(=O)=O)ccc1Cl`, 47.6% (inactive).
Under `Nc1ncnc2c1ncn2[C@@H]1O[C@H](C(=O)N2CCSC2)[C@@H](O)[C@H]1O` stands 3.32% (inactive).
In the case of `N#C/C(=C/c1cccc([N+](=O)[O-])c1)c1nnc2n1CCCCC2`, the activity change is -112% (active).
The result for `Nc1nc2ncccn2c1-c1ccccc1` reads 18.6% (inactive).
Under `CC1CCN(C(=O)c2ccc(S(=O)(=O)Cc3cc(F)ccc3F)c([N+](=O)[O-])c2)CC1` stands -96.6% (active); under `Cc1nc2ccccn2c(=O)c1NC(=O)c1ccc(Br)o1`, 9.2% (inactive); under `COc1ccc(-c2cc3nc(NCCOc4ccccc4)ccn3n2)cc1`, -17.4% (inactive).
As to `CC(=O)N1CCN(S(=O)(=O)c2c(F)cc(F)c(Cl)c2F)CC1`, the activity change was -92.4% (active).
Under `Cc1ccc(CC2(C)C(=O)Nc3ccc(OC(F)(F)F)cc32)cc1` (centres undefined) stands -8.4% (inactive); under `CCC(C)C(CO)NC(=O)/C=C/[C@H]1O[C@@H](n2cnc3c(NC(=O)c4ccccc4)ncnc32)[C@H](O)[C@@H]1O` (some centres undefined), -22% (inactive).
In the case of `CC[C@@H]1CC2=C(C(=O)OC(C)(C)O2)[C@@H](CC)O1`, the activity change was 22.9% (inactive).
The result for `CC1=C(N2CCN(c3ncccn3)CC2)CCC1=O` reads 8.92% (inactive); that for `COc1ccc(CCNC(=O)c2c(C)nn(-c3ccccc3)c2Cl)cc1`, -6.31% (inactive); that for `CN1CCN(C2Cc3ccc(Cl)cc3Sc3ccc(F)cc32)CC1` (centres undefined), -63.5% (active).
In the case of `CC1(C(=O)Nc2cccc(Oc3ccccc3)c2)CCN1Cc1ccccc1Cl` (centres undefined), the activity change is -0.171% (inactive).
Under `CC1(C)Cc2ccccc2-c2nc(CN3CCOCC3)[nH]c(=O)c21` stands 0% (inactive); under `CN1CCN(c2nc(Nc3ccc(O)cc3)nc3ccccc23)CC1`, -96.2% (active).
As for `CC1(C(=O)NS(=O)(=O)c2cccc(F)c2)CCN1C(=O)c1cccc2ccccc12` (centres undefined), the activity change was 21.3% (inactive).
The result for `Cc1ccc(S(=O)(=O)N2[C@@H](Cc3ccccc3)CO[C@H]2CC(=O)OCc2ccccc2)cc1` reads -0.839% (inactive); that for `CCN1CCN(C(=O)CSc2ccc(C)cc2)CC1`, -5.59% (inactive).
The result for `O=C(NCc1ccccc1)C1=C[C@@H](c2ccc(C(F)(F)F)cc2)C[C@@H](OCc2ccc(CO)cc2)O1` reads -53.9% (active); that for `CC(OC(=O)CCC(=O)c1ccccc1)C(=O)Nc1ccc(F)cc1` (centres undefined), 9.85% (inactive); that for `CSc1ccccc1-c1nnc(-c2ccc(Cl)cc2)o1`, -6.95% (inactive).
For the compound `c1ccc2c(c1)OC1OC2Oc2ccccc21`, the activity change is 10.9% (inactive).
In the case of `CCOc1ccc(C(=O)Nc2ccncc2)cc1`, the activity change is -73.6% (active).
Under `CCCCN(C=O)c1c(CC)nc2c(OCc3ccccc3C(=O)OC)cccn12` stands 0% (inactive); under `COC(c1ccccc1)(c1ccccc1)C(Oc1nc(C)cc(C)n1)C(=O)O` (centres undefined), 17.2% (inactive).
Turning to `Cc1noc(C)c1COC(=O)c1cc2ccccc2cc1O`, the activity change was -1.49% (inactive).
Under `CCOCCCN(C)C1CCN(C(=O)c2oc3ccccc3c2NC(=O)COc2cccc(C)c2)CC1` stands -84% (active); under `COc1ccccc1/C=C/C=N/n1c(-c2ccc(Cl)cc2Cl)n[nH]c1=S`, 0% (inactive).
